# Assay results taken from PubChem BioAssay (EPA / NIEHS).
# The source made the active and inactive calls. How the source made its calls: active means hit-call score of the fitted dose curve at least 0.9, where 1 is the maximum; inconclusive means response in the unintended direction; inactive means score below 0.9.
# Test: Tanguay_ZF_120hpf_MORT_legacy: (Legacy) Oregon State University Tanguay Lab 120 Hour Post-fertilization zebrafish Assay for Mortality (AID 2283633)
# Description: Tanguay_ZF_120hpf_legacy is a whole embryo, multiplexed endpoint assay using zebrafish larvae exposed for 120 hours post fertilization on a 96-well plate.Tanguay_ZF_120hpf_MORT_legacy is one of one assay component(s) measured or calculated from the Tanguay_ZF_120hpf_legacy assay. It is designed to make measurements of embryonic mortality as detected with brightfield microscopy of developing zebrafish embryos.Data from the assay component Tanguay_ZF_120hpf_MORT_legacy was analyzed into 1 assay endpoints. This assay endpoint, Tanguay_ZF_120hpf_MORT_legacy, was analyzed in the positive analysis fitting direction relative to DMSO as the negative control and baseline of activity. Using a type of viability reporter, gain-of-signal activity can be used to understand changes in developmentals as they relate to the whole embryo. To generalize the intended target to other relatable targets, this assay endpoint is annotated to the embryonic mortality intended target family, where the subfamily is embryonic mortality.
# Zebrafish husbandry: Tropical 5D wild-type adult zebrafish were housed in at an approximate density of 1000 per 100 gallon tank at the Sinnhuber Aquatic Research Laboratory, Oregon State University, Corvallis, OR. Each tank was kept at standard laboratory conditions of 28C on a 14-h light/10-h dark photoperiod in fish water consisting of reverse osmosis water supplemented with a commercially available salt (Instant Ocean). Spawning funnels were placed into the tanks the night prior, and embryos were collected and staged. To increase bioavailability, the chorion was enzymatically removed using pronase (63.6mg/ml, >/= 3.5U/mg, Sigma-Aldrich: P5147) at 4 hours post fertilization (hpf) using a custom automated dechorionator.Chemical exposures: Six hpf dechorionated embryos were placed 1 embryo per well in a 96-well plate prefilled with 90 ul of EM using automated embryo placement systems (AEPS). Ten microliters of each row of dilution plate 2 was added to 2 exposure plates. The final DMSO concentration used was 0.64% (vol/vol). Thirty-two embryos were also exposed to 5uM trimethyltin chloride (positive control). Plates were sealed to prevent evaporation and foil covered to reduce light exposure and kept in a 28C incubator. Embryos were statically exposed until 120 hpf. At 24 hpf, embryos were assessed for photomotor response using a custom photomotor response analysis tool (PRAT) and for developmental toxicity endpoints (MO24: mortality at 24 hpf, DP: developmental progression, SM: spontaneous movement, and NC: notochord distortion). At 120 hpf, locomotor activity was measured using Viewpoint Zebralab and assessed for 18 endpoints. Zebrafish acquisition and analysis program (ZAAP), a custom program designed to inventory, acquire, and manage zebrafish data, was used to collect developmental endpoints as either present or absent (i.e., binary responses were recorded). If mortality occurred for an embryo (at either 24 or 120 hpf), the non-mortality endpoints were not measured.
SMILES,outcome,AC50
O=[N+]([O-])c1ccc(Oc2ccc(Cl)cc2Cl)cc1,inactive,
CN(C)c1ccc(C(=O)c2ccc(N(C)C)cc2)cc1,,9.64 µM (active)
OCCCBr,inactive,
c1ccc(NNc2ccccc2)cc1,inactive,
Oc1ccc2ccc3cccc4ccc1c2c34,,35.6 µM (active)
N#CC(Br)(Br)C(N)=O,inactive,
Cc1ccc(N=C=O)cc1N=C=O,inactive,
Brc1ccc(Oc2ccccc2)cc1,inactive,
O=C(Nc1ccccc1)c1ccccc1I,inactive,
O=C(O)C1C2CCC(O2)C1C(=O)O (stereo not given),inactive,
CCCCCCCCCCCCCN1CC(C)OC(C)C1 (stereo not given),inactive,
CCNS(=O)(=O)C(F)(F)C(F)(F)C(F)(F)C(F)(F)C(F)(F)C(F)(F)C(F)(F)C(F)(F)F,inactive,
ClC1=C(Cl)C2(Cl)C3C(Cl)C=CC3C1(Cl)C2(Cl)Cl (stereo not given),inactive,
Nc1cc(Cl)cc(C(=O)O)c1Cl,inactive,
CN(C)C(=O)Nc1ccc(Cl)cc1,inactive,
N#CC(Br)Br,inactive,
CC(C)(O)c1cnn2c(-c3ccc(F)c(-c4c(F)cccc4C#N)c3)cnc2n1,inactive,
CCOc1cccc(C2(N3CCN(c4ccccc4)CC3)CCC(C)CC2)c1 (stereo not given),inactive,
CC(C)COC(=O)c1ccccc1C(=O)OCC(C)C,inactive,
c1ccc2c(c1)-c1cccc3cccc-2c13,inactive,

SMILES,outcome,AC50
Cc1ccc([N+](=O)[O-])cc1,inactive,
c1ccc(N=Nc2ccccc2)cc1,inactive,
OCCOCCO,inactive,
CCC(C)c1ccc(O)cc1 (stereo not given),inactive,
O=C(N[C@H](c1ccccc1)[C@@H]1CN2CCC1CC2)c1c(Cl)ccc(C(F)(F)F)c1Cl,,26.7 µM (active)
[O-][Cl+]O,inactive,
COc1cc(C=O)cc2c1[C@H](COC(N)=O)[C@]1(OC(C)=O)ON2C[C@H]2[C@@H]1N2C(C)=O,inactive,
CCCCCOC(=O)c1ccccc1C(=O)OCCCCC,inactive,
Clc1ccc(C(c2ccc(Cl)cc2)C(Cl)(Cl)Cl)cc1,inactive,
Nc1ccc([N+](=O)[O-])cc1,inactive,
CCCSC(=O)N(CCC)CCC,inactive,
Nc1ccc(N=Nc2ccccc2)cc1,inactive,
Clc1ccccc1Cl,inactive,
CCCCCCCCn1sccc1=O,,2.96 µM (active)
c1ccc2c(c1)oc1ccccc12,inactive,
CCC[CH2][Sn]([Cl])([CH2]CCC)[CH2]CCC,,0.282 µM (active)
c1ccc(C2CO2)cc1 (stereo not given),inactive,
CO[C@@H]1[C@H](OC(=O)NC(=O)CCl)CC[C@]2(CO2)[C@H]1[C@@]1(C)O[C@@H]1CC=C(C)C,inactive,
CCCCCCCCOC(=O)c1ccc(C(=O)OCCCCCCCC)c(C(=O)OCCCCCCCC)c1,inactive,
COC(=O)c1ccccc1N,inactive,
